Several values for one entry are separate records, joined by “and”; a condition that tells them apart may be missing. Equal entries are not always repeated. Activity calls are given as the source filed them.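 The calls were made as follows, unless noted: active = compounds whose cell count with miR-34 switched on is under 0.7 times the count with it off; inactive = the rest.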
Legend:
[1] = stimulators of nuclear beta-catenin in C2C12, primary screen, imaging, WNT3A-conditioned medium, mouse C2C12, NPC library (AID 1117326; in the data active = nuclear beta-catenin stimulation mostly above about 4.2%, no sharp cut-off; inactive = mostly below about 10%; also: reference of the scale not given here); conditions: stronger effect = higher value
[2] = stimulators of insulin release from INS-1E, primary screen, cell-based, 5 mM glucose, NPC library (AID 1117329;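 active = compound raises insulin release from rat beta cells at 5 mM glucose, no numeric limit stated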; also: reference of the scale not given here); conditions: rat INS-1E insulin secretion, at 10 µM, stronger effect = higher value
[3] = growth inhibition of GSK3B-pretreated HCT116 cells – cell-based, CellTiter-Glo, 0.2 to 20 µM (AID 1117336;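 active = compounds lowering colon cancer cell viability after pretreatment blocking the GSK3B kinase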); conditions: HCT116 viability after GSK3B inhibitor, at 20 µM, stronger effect = higher value
[4] = inhibition of endothelial tube formation, primary screen, imaging, VEGF stimulated, CD31 staining, tube area, NPC library (AID 1117340;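 active = compound that reduces growth-factor-driven endothelial tube area in a mixed cell culture, no cutoff stated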); conditions: VEGF-stimulated ADSC/ECFC co-culture, at 10 µM, stronger effect = higher value
[5] = glucagon-like peptide 1 release enhancers, primary assay, NCI-H716 cell line, NPC library (AID 1117341;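 active = compound raises GLP1 secretion from the human gut endocrine cells, with no numeric limit stated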; also: reference of the scale not given here); conditions: NCI-H716 cells, at 10 µM, stronger effect = higher value
[6] = HCT116 colon cancer cell growth inhibition, primary screen, CellTiter-Glo luminescence, NPC library (AID 1117342;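 active = compounds that lower survival of HCT116 colon cancer cells in the luminescence readout, no numeric limit stated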); conditions: at 20 µM (top of the series)
[7] = CellTiter-Glo luminescent readout of SW480 viability loss, NPC library primary (AID 1117343;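 active = compounds that lower viability of the colon cancer cells in the luminescence readout, with no numeric limit stated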); conditions: CellTiter-Glo luminescence; at 20 µM (top of the series) unless noted
[8] = decreased DLD-1 cellular survival, CellTiter-Glo luminescent readout, NPC compound collection, primary HTS (AID 1117346;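 active = compounds that lower survival of DLD-1 colon cancer cells in the luminescence readout, no cutoff given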); conditions: DLD-1 viability, CellTiter-Glo luminescence; at 20 µM (top of the series)
[9] = sensitizers of A549 cells to miR-34 induction, primary screen, imaging, A549 dox-inducible miR-34, nuclei and caspase counts (AID 1347080); conditions: A549 miR-34 inducible, Hoechst nuclei count, 48 h
[10] = phospholipid biosynthesis inhibitors in animal cells, primary screen, cell-based, LOPAC library, screen 4 (AID 1347384; call rule not given here); conditions: phospholipid biosynthesis inhibition screen, at 10 µM
[11] = viability rescue of complex I mutant cybrids, primary screen, cell-based, galactose medium, ATP luminescence (AID 1645843;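 active = z-score of at least 1.8 in each of two replicates, scored against plate mean and spread of sample wells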;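 also: positive z means more ATP and so rescue of galactose-driven cybrid death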); conditions: complex I mutant cybrid cells, 72 h, stronger effect = higher value
[12] = liver-stage malaria parasite growth inhibition, primary screen, cell-based, HepG2, luciferase luminescence, HepG2 viability (AID 624349; in the data active = parasite load remaining mostly below about 12%, no sharp cut-off; inactive = mostly above about 10%;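 also: 100% = mean of DMSO negative control wells on the same plate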); conditions: P. berghei liver stage in HepG2, luciferase luminescence, concentration not given here; parasite load remaining: stronger effect = lower value; viability: measured here: HepG2 viability without parasites
[13] = survival rescue of mitochondrial mutant cells in low glucose, primary screen, MELAS cybrids, Rieske KO mouse fibroblasts, CellTiter-Glo (AID 1508586;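 active = mean z-score across replicates of 1.96 or higher in either the MELAS or the Rieske mutant cell line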;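 also: z relative to plate mean and SD of compound and empty wells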)
[14] = stronger effect = lower value, cell number ratio, induced over uninduced
[15] = measured here: relative caspase fold change +Dox/-Dox
[16] = measured here: total cells with miR-34 induction, stronger effect = lower value
[17] = measured here: total cells without miR-34 induction
[18] = MELAS cybrid survival, CellTiter-Glo 48 h, stronger effect = higher value
[19] = Rieske KO mouse fibroblast survival, CellTiter-Glo 72 h

Row | Compound | nuclear beta-catenin stimulation ([1]; at 10 µM) | nuclear beta-catenin stimulation ([1]; stimulation, at 2 µM) [%] | insulin secretion stimulation [2] | viability decrease [3] | tube area decrease [4] | GLP1 secretion stimulation [5] | inhibition of viability [6] | viability decrease (inhibition) [7] | viability decrease (inhibition) [8] | fold change [9, 14] | fold change [9, 15] | cell count [9, 16] | cell count [9, 17] | outcome [10] | z-score [11] | parasite load remaining [12] | viability [12] [%] | z-score [13, 18] | z-score [13, 19]
1 | CC(C)(C)c1ccc(C(=O)CCCN2CCC(OC(c3ccccc3)c3ccccc3)CC2)cc1 | 0.6% (inactive) | 11.9 | 1% (inactive) | 111% (active) | 102% (active) | 6% (inactive) | 114% (active) | 133% (active) | 101% (active) | 1.42 (inactive) | 0.93 | 1290 | 913 | inactive | -0.865 (inactive) |  |  |  | 
2 | CCNC(=O)N1CCN(CCCC(c2ccc(F)cc2)c2ccc(F)cc2)CC1 | 0.3% (inactive) | -1.1 | 1.1% (inactive) | 50.7% (active) | 17.1% (inactive) | 7.1% (inactive) | 85.2% (active) | 119% (active) | 57.7% (active) | 0.987 (inactive) | 1.62 | 6860 | 6940 | inactive | -1.42 (inactive) |  |  |  | 
3 | C[N+](C)(C)CCOC(=O)CCC(=O)OCC[N+](C)(C)C | 0.2% (inactive) | 1.4 | 0.95% (inactive) | 14% (inactive) | -17.3% (inactive) | 3.2% (inactive) | 3.4% (inactive) | -16.3% (inactive) | 3.4% (inactive) | 0.999 (inactive) and 0.895 (inactive) | 1.13 and 1.62 | 9370 and 9270 | 9380 and 10400 | inactive | 0.34 (inactive) and -0.11 (inactive) | 28% (inactive) | 74.5 | -0.659 (inactive) | -1.43
4 | COc1cc(C)c(C=CC(C)=CC=CC(C)=CC(=O)O)c(C)c1C | 1% (inactive) | 1.9 | 2.8% (inactive) | 61.5% (active) | 45.4% (active) | -3.9% (inactive) | 52.1% (active) | 70.9% (active) | 78.6% (active) | 0.847 (inactive) | 1.06 | 6840 | 8080 |  |  |  |  | -0.108 (inactive) | 0.793
5 | COC(=O)C1=C(C)NC(C)=C(C(=O)OC(C)(C)CN(C)CCC(c2ccccc2)c2ccccc2)C1c1cccc([N+](=O)[O-])c1 (stereo unspecified) | 22.4% (inactive) | -0.9 | 1.3% (inactive) | 93.2% (active) | 90.2% (active) | -3.7% (inactive) | 94% (active) | 127% (active) | 92.5% (active) | 1.26 (inactive) and 0.934 (inactive) | 1.89 and 0.993 | 1980 and 4820 | 1570 and 5160 | active | -1.52 (inactive) and -2.66 (inactive) |  |  | -0.809 (inactive) | -0.0835

— PubChem BioAssay
